From article PMC8159961, “Exploring protein hotspots by optimized fragment pharmacophores” (Nature Communications, 2021) come the findings set out here.

Structures are written as SMILES. Unmarked numbers belong to inactive results. The rule behind the calls is not given here.

The target of this assay is 5-HT1A receptor (human, UniProt P08908). Put plainly: primary screen, binary call; higher = more effect of the substance. On the set-up: hit call from the mean of at least two separate experiments. The note with it: 10 µM. The protocol: GPCR radioligand binding assays were performed in HEK293 cells with stable expression of human 5-HT1A, 5-HT6, and 5-HT7b receptors (prepared with the use of Lipofectamine 2000). Non-specific binding was defined with 10 µM of 5-HT in 5-HT1AR and 5-HT7R binding experiments, whereas 10 µM of mianserin was used in 5-HT6R assays, respectively. Each compound was tested at 10 µM concentration. Results were expressed as means of at least two separate experiments.
Sequence of 5-HT1A receptor (P08908 whole entry, looked up): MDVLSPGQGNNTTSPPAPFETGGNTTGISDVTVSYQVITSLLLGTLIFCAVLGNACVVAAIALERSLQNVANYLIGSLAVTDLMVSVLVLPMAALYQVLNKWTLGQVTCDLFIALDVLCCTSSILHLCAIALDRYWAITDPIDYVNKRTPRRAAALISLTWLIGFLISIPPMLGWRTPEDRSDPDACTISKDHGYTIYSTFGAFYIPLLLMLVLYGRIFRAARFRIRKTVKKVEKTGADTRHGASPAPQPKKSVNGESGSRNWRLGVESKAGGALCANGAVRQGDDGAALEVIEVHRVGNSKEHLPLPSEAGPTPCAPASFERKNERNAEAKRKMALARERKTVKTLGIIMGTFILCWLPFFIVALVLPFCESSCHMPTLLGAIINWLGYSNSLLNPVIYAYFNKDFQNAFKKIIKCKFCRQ
On to `FC1(F)CNCC(F)(F)O1`, for which the 5-HT1 is 0.

With `CC(=O)c1sc(-c2ccc(O)cc2)nc1C`, the 5-HT1 was 0. For `NCC1(c2ccccc2)CCOCC1` the value was 0. For `Nc1ccc(SC(F)F)cc1` the value was 0.

Turning to `COc1ccccc1CC1CCNCC1.Cl`, the 5-HT1 was 1 (active). For `O=C(NC1CC1)c1ccccc1O` the value was 0; for `O=C1CSC(Nc2ccc(F)cc2)=N1`, 0; for `CC(CN)N1CCc2sccc2C1` (stereo not shown), 0.

With `O=C(O)c1cccc(Nc2ncccn2)c1`, the 5-HT1 is 0. For `O=C(c1ccccc1F)N1CCNCC1` the value was 0; for `Clc1ccc2nnnn2n1`, 0.

As to `c1ccc2c(N3CCNCC3)ccnc2c1`, the 5-HT1 is 1 (active).

Take `O=C1NC2(CCCC2)Nc2ccccc21`: the 5-HT1 was 0.

Turning to `CC1C(=O)NC(=O)N1c1ccc(Cl)cc1` (stereo not shown), the 5-HT1 was 0. `COc1ccccc1C1CCNCC1`: the 5-HT1 was 1 (active). On to `CC1CCc2sc(C(=O)O)cc2C1` (stereo not shown), for which the 5-HT1 is 0. For `Fc1ccc2c(C3CCNCC3)c[nH]c2c1` the value was 1 (active); for `Cc1ccc(C)n1Cc1ccccc1Cl`, 0; for `CCn1cnc2ccccc21`, 0. Turning to `Oc1ccccc1N1CCCCC1`, the 5-HT1 is 0. As for `c1ccc(-c2ccncc2)cc1`, the 5-HT1 was 0. Turning to `N#CCCN1CCc2ccccc21`, the 5-HT1 is 0. For `Brc1ccc(-c2ccon2)cc1` the value was 0; for `Cc1ccc(-c2ccc(O)cc2)cc1`, 0. Regarding `O=C(O)C1CCCN(C(=O)N2CCCC2)C1` (stereo not shown), the 5-HT1 was 0.

`O=C1NC(=O)C2(CCc3ccccc32)N1` (stereo not shown): the 5-HT1 is 0. For `NC(c1ccccc1)c1ccccc1` the value was 0; for `c1ccc(Nc2nncs2)cc1`, 0; for `Cc1nccn1Cc1cccc(C#N)c1`, 0. For `Oc1cnc(-c2ccccc2)nc1` the value was 0; for `O=c1ccc2c([nH]1)CCCC2`, 0. To `Nc1nnc(-c2cccs2)[nH]1` belongs 0; to `Cc1cc(-c2ccccc2)n[nH]1`, 0; to `O=C1CC(CSc2ccc(Cl)cc2)=NN1`, 0. Regarding `O=C1CCCc2occc21`, the 5-HT1 was 0. To `Cc1nc(-c2ccccc2)cs1` belongs 0; to `N[C@H]1c2ccccc2C[C@H]1CO`, 0.

In the case of `O=C1CCN(c2ccncc2)CC1`, the 5-HT1 is 0. Consider `c1ccc2oc(C3CCCNC3)nc2c1` (stereo not shown), for which the 5-HT1 was 1 (active).

For the molecule `NC(=O)N1CCC(C(=O)O)CC1`, the 5-HT1 is 0.
